Assay results as given in patent US20180258417, “RAPID CHARACTERIZATION OF CAS ENDONUCLEASE SYSTEMS, PAM SEQUENCES AND GUIDE RNA ELEMENTS” (PIONEER HI-BRED INTERNATIONAL, INC., published 2018).

T1: Blat Cas9 (Brevibacillus laterosporus SSP360D4)
T1 chain: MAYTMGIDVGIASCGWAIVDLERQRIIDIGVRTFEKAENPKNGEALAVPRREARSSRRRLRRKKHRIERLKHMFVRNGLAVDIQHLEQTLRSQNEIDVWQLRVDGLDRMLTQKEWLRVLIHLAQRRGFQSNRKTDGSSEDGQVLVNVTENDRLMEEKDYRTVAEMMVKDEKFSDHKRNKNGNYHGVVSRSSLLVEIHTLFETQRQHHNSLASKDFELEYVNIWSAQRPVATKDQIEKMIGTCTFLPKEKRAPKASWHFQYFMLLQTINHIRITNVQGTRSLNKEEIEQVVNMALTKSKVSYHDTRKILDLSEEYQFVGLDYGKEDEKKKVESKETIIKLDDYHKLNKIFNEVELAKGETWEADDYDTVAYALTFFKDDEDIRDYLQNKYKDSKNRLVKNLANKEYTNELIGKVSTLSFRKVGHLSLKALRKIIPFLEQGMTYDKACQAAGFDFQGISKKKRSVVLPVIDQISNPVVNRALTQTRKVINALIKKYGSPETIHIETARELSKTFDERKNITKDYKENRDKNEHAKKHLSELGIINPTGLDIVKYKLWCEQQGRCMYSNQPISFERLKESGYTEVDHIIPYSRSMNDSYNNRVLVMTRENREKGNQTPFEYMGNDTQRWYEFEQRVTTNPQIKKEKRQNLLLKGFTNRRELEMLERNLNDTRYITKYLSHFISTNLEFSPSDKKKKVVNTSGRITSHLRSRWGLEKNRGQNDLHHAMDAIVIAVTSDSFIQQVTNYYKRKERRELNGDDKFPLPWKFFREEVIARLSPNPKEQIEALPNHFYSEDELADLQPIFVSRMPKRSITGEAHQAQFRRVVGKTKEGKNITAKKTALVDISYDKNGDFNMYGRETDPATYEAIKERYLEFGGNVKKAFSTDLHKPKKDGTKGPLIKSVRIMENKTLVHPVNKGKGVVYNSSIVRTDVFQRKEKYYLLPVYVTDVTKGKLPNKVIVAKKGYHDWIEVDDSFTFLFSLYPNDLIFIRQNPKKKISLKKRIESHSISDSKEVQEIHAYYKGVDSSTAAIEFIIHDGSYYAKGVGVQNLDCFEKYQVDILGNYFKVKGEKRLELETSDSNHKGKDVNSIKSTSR

B1: Blat sgRNA direct ; T1 + GTCCCGCA PAM (ssRNA ; dsDNA)
RNA: GGGCGCUAAAGAGGAAGAGGACAGCUAUAGUUCCUUACUGAAAGGUAAGUUGCUAUAGUAAGGGCAACAGACCCGAGGCGUUGGGGAUCGCCUAGCCCGUUUUUACGGGCUCUCCCCAUAUUCAAAAUAAUGACAGACGAGCACCUUGGAGCAUUUAUUUCCGAGGUGCUUUUUUUU
DNA 1: CGCTAAAGAGGAAGAGGACAGTCCCGCA
DNA 2: TGCGGGACTGTCCTCTTCCTCTTTAGCG
modifications: [NONE]
B2: Blat sgRNA direct ; T1 + GTCCCGAC PAM (ssRNA ; dsDNA)
RNA: B1 RNA
DNA 1: CGCTAAAGAGGAAGAGGACAGTCCCGAC
DNA 2: GTCGGGACTGTCCTCTTCCTCTTTAGCG

Experiments:
Blat Cas9 [1] = target: T1, Blat Cas9; assay: cleavage_in_vitro; PAM position 7 A to C; 10 mM MgCl2, 15 C; settings: tags: C-terminal His (pBAD24-CHis)
Description: (§1) To validate the PAM specificity for Blat Cas9, plasmids were engineered to contain mutations ([…] (reference), […], […], […], […], […] with mutations shown in bold and underlined, FIG. 39) in the most conserved residues of the PAM immediately downstream of a 20 base pair region matching the variable targeting domain T1 (SEQ ID NO: 141). In vitro cleavage reactions with the various PAM sequences were initiated by mixing supercoiled plasmid DNA with pre-assembled Blat Cas9-sgRNA complex (1:1 v/v ratio) at 15° C. The final reaction mixture contained 3 nM plasmid, 50 nM Cas9, 10 mMTris-HCl (pH 7.5 at 37° C.), 100 mM NaCl, 1 mM DTT and 10 mM MgCl2 in a 100 μI reaction volume. Aliquots were removed at timed intervals and quenched with phenol/chloroform. The aqueous phase was mixed with 3× loading dye solution (0.01% (w/v) bromophenol blue and 75 mM EDTA in 50% (v/v) glycerol) and reaction products analyzed by agarose gel electrophoresis. The amount of supercoiled (SC) form was evaluated by densitometric analysis of ethidium bromide stained gels using the software ImageJ. Values of reaction rate constants were obtained as described by Szczelkun, et al., (2014) Proc. Natl. Acad. Sci. USA 111:9798-9803). Replacement of the C nucleotide at the 5th position abolished plasmid DNA cleavage confirming its key role in Blat Cas9 PAM recognition (FIG. 39).

Blat Cas9 [2] = target: T1, Blat Cas9; assay: cleavage_in_vitro; PAM position 8 A to C; 10 mM MgCl2, 15 C; settings: tags: C-terminal His (pBAD24-CHis)
Description: as §1

Row | Binder | cleavage rate decrease vs reference PAM (Blat Cas9 [1]) [fold decrease in rate] | binding signal (Blat Cas9 [2]) [fold decrease in rate]
1 | B1 | 43 | 
2 | B2 |  | 12
